Where “and” joins values, the source holds several entries; their conditions need not be identical. Identical values can stand only once. Results filed as inconclusive are left out. Where a call stands in place of a potency, no number is given. Unmarked numbers belong to inactive results. Calls of active or inactive are those of the source. Calls follow the shape of the dose curve; as a rule, active = well fitted curve in the direction sought with a large enough effect; inconclusive = small, poorly fitted or top-dose-only effect, or another doubt; inactive = no such curve, though single readings can be large; an effect the other way counts as inactive or inconclusive.
Experiments:
[1] = Viability qHTS for spleen associated tyrosine kinase inhibitor (SYKi) naive MV4-11 cells (AID 1963823); also: nearly all actives have a fitted effect of over 40% in size
In short: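 Compounds were dispensed acoustically onto plates, MV4-11 cells (SYKi-naive) added at 500 per well, and plates incubated 72 hr at 37 C. CellTiter-Glo was added and luminescence measured after 10 min.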

[2] = Cellular viability qHTS for adrenocortical cancer (ACC) cell line SW-13 (AID 1963989); conditions: SW-13 ACC cells viability, CellTiter-Glo, 48 h; activity (max response): active compounds read low; also: nearly all actives have a fitted effect of over 65% in size;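 as to activity (max response): cells grown in serum-free medium with ITS supplement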
In short: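 Viability was read as CellTiter-Glo luminescence after 48 h compound treatment (up to 46 uM final) of SW-13 cells grown serum-free; titration curves were fit with a four-parameter logistic model to give IC50 and efficacy.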

[3] = Cellular viability qHTS for adrenocortical cancer (ACC) cell line NCI-H295R (AID 1963990); also: nearly all actives have a fitted effect of over 60% in size
In short: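 CellTiter-Glo ATP luminescence, read 48 h after compound addition, measured viability of NCI-H295R adrenocortical cells grown serum-free with ITS. Final concentrations spanned up to 46 uM. Data normalized to DMSO and doxorubicin, fitted for IC50 and maximal response.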
Potency is read from the fitted curve at half-maximal effect.

| Structure (SMILES) | Potency [1] | activity (max response) [2] | Potency [3] | Potency [2] |
| --- | --- | --- | --- | --- |
| Cc1ncc(CO)c(CN)c1O | inactive | 7.61% | inactive | – |
| CC1=C(/C=C/C(C)=C/C=C/C(C)=C/C=C/C=C(C)/C=C/C=C(C)/C=C/C2=C(C)CCCC2(C)C)C(C)(C)CCC1 | 23.5 µM (active) | -7.78% | inactive | – |
| COc1ccc(C(=O)N2CCN(c3ccc4c(c3)CCC(=O)N4)CC2)cc1OC | inactive | 5.3% | inactive | – |
| O=C(NNc1ccccc1)c1ccncc1 | inactive | 1.69% | inactive | – |
| COc1cc([C@@H]2c3cc4c(cc3[C@@H](O[C@@H]3O[C@@H]5CO[C@@H](c6cccs6)O[C@H]5[C@H](O)[C@H]3O)[C@H]3COC(=O)[C@H]23)OCO4)cc(OC)c1O | 0.0742 µM (active) | – | 7.08 µM (active) | 2.51 µM (active) |
| COc1ccc(-c2cc(=S)ss2)cc1 | inactive | -5.69% | inactive | – |
| CCOc1ccccc1OCCN[C@H](C)Cc1ccc(OC)c(S(N)(=O)=O)c1 | inactive | 2.5% | inactive | – |
| C=CCc1cccc(/C=N/NC(=O)CN2CCN(Cc3ccccc3)CC2)c1O | 7.42 µM (active) | – | 10 µM (active) | 8.91 µM (active) |
| O=C(O)CCn1c2c(c3ccccc31)C[C@H](NS(=O)(=O)c1ccc(F)cc1)CC2 | inactive | -2.29% and -2.36% | inactive | – |
| NC(N)=Nc1nc(CSCC/C(N)=N/S(N)(=O)=O)cs1 | inactive | 9.53% | inactive | – |
| C[C@H](CCC(=O)O)[C@H]1CC[C@H]2[C@@H]3[C@H](O)C[C@@H]4C[C@H](O)CC[C@]4(C)[C@H]3CC[C@]12C | inactive | -16.1% | inactive | – |

Source: PubChem BioAssay (NCATS)
